Screening results from PubChem BioAssay.
Only some compounds are listed: those with a hit (about 6.2% of all), similar ones and a draw of the others.
MARV entry inh: blocks Marburg virus binding to or entry into cells. Marburg virus pseudotyped entry inhibition, cell reporter. Potency, µM (doses to about 37.8 µM), for the others: top-dose activity change, negative = inhibition, hits mostly inhibitors. hit rate 1.8% among 300,000. AID 540276; calls by dose curve; tested in HEK293 cells; note: potency is the fitted concentration of half-maximal effect
HCMV inh: inhibitors of human cytomegalovirus; activity change, negative = inhibition, % at 57.5 µM; HFF cells, HCMV-luciferase reporter, 72 h; hits give low values; hit rate 4.5% among 410,000; in the data active = activity change below about -60%; inconclusive = no clear call, values can overlap the other calls; inactive = above about -39%
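Luciferase read-out from HCMV-luciferase-infected HFFs (MOI 1 PFU/cell) 72 h post infection at 37C; compounds added after 16 h cell attachment; activity normalized between buffer-only basal and Salinomycin (10uM) inhibitor controls.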
FMDV antiviral: blocks foot and mouth disease virus; FMDV antiviral cell-based qHTS; hit rate 1.2% among 410,000; Potency, µM (highest dose often 57.9 µM), for the others: top-dose activity change, negative = inhibition, most hits filed as inhibitors; calls by dose curve; tested in HEK293T cells; note: read-out not given here; potency is the fitted concentration of half-maximal effect; nearly all actives have a fitted effect of over 45% in size
LASV entry inh: Lassa virus entry inhibition. AID 540256. hit rate 1.2% among 300,000. Lassa virus pseudotype entry inhibition, cell reporter. Potency, µM (highest dose often 37.9 µM), for inactives: at the highest dose activity change, negative = inhibition, most hits filed as inhibitors; calls by dose curve; tested in HEK293 cells; note: potency is the fitted concentration of half-maximal effect; nearly all actives have a fitted effect of over 50% in size
Active calls of the source: *; ? = inconclusive; / = no result given; + = active, no number; ! = not confirmed by another sample; [ ] = dose if it differs, or a comment. % is set by controls: 0 for no effect and ±100 for the full control effect.

SMILES	MARV entry inh	HCMV inh	FMDV antiviral	LASV entry inh
C=CCn1c(SCC(=O)c2[nH]c(C)c(C(=O)OCC)c2C)nc2scc(-c3ccc(OC)c(OC)c3)c2c1=O	?	-100*	?	-25%
CC1CCN(S(=O)(=O)c2cn(CC(=O)Nc3ccc(F)cc3)c(=O)c3ccccc23)CC1	5.6µM*	-3	9%	?
C=CCn1c(N)c(C(=O)Nc2ccc(C)cc2)sc1=S	-3%	-91*	74%	/
CCOC(=O)C1=C(CS(=O)(=O)c2ccc(C)c(C)c2)NC(=O)NC1c1ccccc1OCC (configuration not stated)	-1%[46.1 µM]	-28	-3%	-12%[46.1 µM]
COc1cc(Cl)c(NS(=O)(=O)c2ccc3c(c2)CC(C)N3C(=O)C2CCC2)c(OC)c1 (configuration not stated)	/	-86*	?	?
CC(=O)Nc1ccc(NC(=O)Cn2c(CC(=O)N3CCCC3)nc3ccccc32)cc1	16%	-88*	5%	-10%
Fc1cccc(COc2ccccc2CNc2ccccc2)c1	?	-10	-12%	1%
COc1ccc(Br)cc1CNC(=O)Cn1ncn2nc(-c3cccs3)cc2c1=O	-16%[46.1 µM]	-4	-20%	1%[46.1 µM]
CCSc1nc2ccccc2n1C(=O)/C=C/c1ccc(OC)c(OC)c1	?	-100*	20µM*	6.3µM*
COc1ccc(-c2cn[nH]c2-c2ccc(OCc3ccccc3F)cc2O)cc1OC	/	-61*	?	/
CN1/C(=C\C=N\O)C(C)(C)c2ccccc21	-2%[46.1 µM]	2	-6%	?
CCCOc1ccc(-c2nnc(-c3ccco3)o2)cc1	?	12	?	8.2µM*
CN(C(=O)CSc1nc2ccccc2o1)C1CCS(=O)(=O)C1 (configuration not stated)	24%	4	45%	-7%
CC(C)(C)S(=O)(=O)N1C[C@H]2CC(=O)C(CCO)=C2[C@@H]1CCO	/	15	/	/
COC(=O)c1ccc(Oc2nc(Nc3ccccc3)nc(N(C)C)n2)cc1	-19%	-15	?	-3%
COc1ccccc1NS(=O)(=O)c1cc(NC(=O)c2cccs2)ccc1N1CCCC1	?	?	51%	12µM*
COc1cc(N)c2ncccc2c1OC	-2%[46.1 µM]	-8	-13%	28%[46.1 µM]
COc1cccc(-n2c(SCC(=O)Nc3nnc(C)s3)nc3c([nH]c4ccccc43)c2=O)c1	/	?	0%	?
COC(=O)[C@@H]1[C@@H](CO)[C@@H]2Cn3c(cccc3=O)[C@@H]2N1C(=O)c1ccccc1	/	-5	/	/
C[C@H]1CN=C(N(C)C)N1CCc1ccccc1	/	-67*	3%	/
CC(C)N(CCC(=O)c1ccc2ccccc2c1)Cc1ccccc1	13µM*	-77*	-29%	5.2µM*
O=C(CSc1ccccc1Cl)N1CCC(c2nc3ccccc3s2)CC1	-15%	2	35µM*	2%
CCc1ccc(OCC(=O)Nc2cc3oc4ccccc4c3cc2OC)c(Br)c1	?	19	-11%	-4%[46.1 µM]
CC(=O)Nc1ccc(C2Sc3ccccc3NC3=C2C(=O)c2ccccc23)cc1 (configuration not stated)	?	-29	126%	8%[46.1 µM]
Cc1nnc(NC(=O)C2COc3ccccc3O2)s1 (configuration not stated)	-13%	71	32%	?
SMILES	MARV entry inh	HCMV inh	FMDV antiviral	LASV entry inh
CCn1c2ccccc2c2cc(NC(=O)c3cc(OC)c(OC)c(OC)c3)ccc21	1.4µM*	-88*	-9%	?
CNC(=O)c1cc(Oc2ccc(NC(=O)Nc3ccc(Cl)c(C(F)(F)F)c3)cc2)ccn1	/	-100*	20µM*	/
Cc1ccc([N+](=O)[O-])c(OCCN2CCCCCC2)c1	?	-78*	-10%	-19%
CCN(Cc1ccccc1)S(=O)(=O)c1cc(C(=O)Nc2cc(Cl)cc(Cl)c2)ccc1F	/	-97*	?	?
COc1ccc(/C=N/NC(=O)c2c(C)nc3ccc(Cl)cn23)cc1OC	/	-8	-3%	/
Oc1ccc(C[C@H]2CN([C@@H](Cc3ccccc3)CN3CCCC3CN3C(=S)NC[C@@H]3Cc3ccccc3)C(=S)N2CC2CCCCC2)cc1 (some centres not stated)	/	?	0%	/
Cn1cnc(S(=O)(=O)N2CCC[C@@H]2c2noc3ccccc23)c1	/	-5	/	/
CCN(CC)S(=O)(=O)c1cccc(NC(=O)c2ccc(Br)cc2)c1	-46%[46.1 µM]	?	25µM*	-26%
Cc1cccc(-c2ccc3ncnc(NCc4cccs4)c3c2)c1	/	-76*	25µM*	/
CS(=O)(=O)N(Cc1ccccc1)c1ccc(C(=O)N2CCN(c3cccc(Cl)c3)CC2)cc1	13µM*	-29	?	?
CCCC(=O)Nc1ccc(C2C(=O)c3ccccc3C2=O)cc1	?	164	10µM*	-50%
CCOC(=O)Nc1ccc(N2CCOCC2)c(S(=O)(=O)Nc2ccc(Cl)cc2)c1	10µM*	28	35%	?
COc1ccc(CCNC(=O)C2CC(=O)N(c3ccc(C(C)(C)C)cc3)C2)cc1OC (configuration not stated)	/	-94*	-7%	/
COCCNC(=O)/C(C#N)=C/C=C/c1ccccc1[N+](=O)[O-]	?	-96*	?	?
Cc1nc(N)nc(Cl)c1Cc1ccc(Cl)cc1	?	-61*	-13%	-9%[46.1 µM]
Cc1nc2scc(-c3ccccc3)c2c(=O)n1N=C1C=CC(=O)C=C1	?	?	28µM*	-21%
COc1cccc(CNC(=O)N2CCN(S(=O)(=O)c3ccc(Cl)cc3)CC2)c1	-9%[46.1 µM]	-61*	12%	18%[46.1 µM]
CCN(C(=O)CSc1nc2ccccc2n1Cc1ccc(C(=O)OC)cc1)c1ccccc1	/	-2	-17%	?
CCOc1ccc(C2C(C(=O)Nc3ccccc3)=C(C)Nc3nc(SCc4cccc(OC)c4)nn32)cc1 (configuration not stated)	/	2	-21%	?
C=C1C(=O)O[C@H]2C[C@H]1[C@@H](OC(C)=O)C/C(C)=C/CC/C(C)=C\CC[C@]2(C)O	/	-103*	7.1µM*	/
Cc1ccc(NC(=O)c2ccc(Nc3c([N+](=O)[O-])cc([N+](=O)[O-])cc3[N+](=O)[O-])cc2)cc1	10µM*	-94*	13µM*	?
Cc1ccc(C(=O)NC(=S)NNC(=O)c2ccccc2O)cc1	?	-81*	9%	-27%
O=C(O)C[C@@H]1CCCc2ccccc2[C@H]1O	38%	/	/	/
CCCCOC(=O)CSC1=C(C#N)C(c2ccc3c(c2)OCO3)CC(=O)N1 (configuration not stated)	7%	-33	-27%	6%
O=C(c1ccc2c(c1)N(Cc1cccc(Cl)c1)C(=O)c1ccccc1S2(=O)=O)N1CCc2ccccc21	/	14	-9%	?
CC(C)=CCC/C(C)=C/CNC(=O)CC1C[C@H](C(=O)N2CCOCC2)[C@@]2(C)c3[nH]c4ccccc4c3CCN2C1=O (some centres not stated)	/	1	?	/
c1ccc(CCCN2CCN(CCOC(c3ccccc3)c3ccccc3)CC2)cc1	14µM*	-66*	?	16µM*
Cn1c(=O)n(CCc2ccccc2)c(=O)c2c1ncn2Cc1ccccc1	?	21	-10%	?
